Consider 15 compounds from PubChem BioAssay (EPA / NIEHS).

Results filed as inconclusive are left out. Activity calls are given as the source filed them. The calls were made as follows, unless noted: active = hit-call score of the fitted dose curve at least 0.9, where 1 is the maximum; inactive = score below 0.9.

One may read the AC50 as the concentration at which the activity in the assay is half-maximal.

Experiment [1] can be described thus: CCTE_Shafer_MEA_acute_spike_number: CCTE's Neural Acute Assay for Total Number of Spikes, Shafer Lab (AID 2284008).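 As to AC50: curve fitted for decrease in spike count so AC50 reflects inhibitors.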 The essentials: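 Rat primary cortical neurons on 48-well MEA plates, DIV 13 or 15, at 37 C. 40 min baseline then 40 min with compound (0.03-40 uM); spikes detected at 8x rms noise, expressed as percent change from baseline.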
Experiment [2] is described as follows: CCTE_Shafer_MEA_acute_firing_rate_mean: CCTE's Neural Acute Assay for Mean Firing Rate, Shafer Lab (AID 2284009).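 Also: analyzed for loss of signal so actives lower firing rate relative to DMSO.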 The essentials: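 Primary rat cortical neurons on 16-electrode MEA wells were exposed on DIV 13 or 15 to compound (0.03-40 uM). Spike counts per recording time, averaged over electrodes, were compared between 40-min baseline and 40-min post-exposure recordings as percent change.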

Experiment [3] is described as follows: CCTE_Harrill_HTTr_Viability_MCF7: CCTE's 6-hour Cell Viability Assessment for the High-Throughput Transcriptomics (HTTr) Platform, in MCF-7 cells cultured in DMEM + 10% fetal bovine serum, Harrill Lab (AID 2284010). The essentials: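 PI exclusion, high-content imaging; 8-pt dilution series, 6 h exposure; bidirectional fit vs DMSO (neg. ctrl/baseline); gain of signal = loss of membrane integrity.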

Experiment [4] in a line: CCTE_Harrill_HTTr_Apoptosis_MCF7: CCTE's 6-hour Apoptosis Assessment for the High-Throughput Transcriptomics (HTTr) Platform, in MCF-7 cells cultured in DMEM + 10% fetal bovine serum, Harrill Lab (AID 2284011). In outline:
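MCF-7 cells in DMEM + 10% FBS exposed 6 h to chemicals over an eight-point dilution series. Caspase-3/7 activation imaged by high-content CellEvent Green staining; fitted bidirectionally versus DMSO.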

The nature of experiment [5]: CCTE_Shafer_MEA_acute_burst_duration_mean: CCTE's Neural Acute Assay for Mean Burst Duration, Shafer Lab (AID 2284014).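 Also: hits are decreases in mean burst duration relative to DMSO controls.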 The essentials: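 Mean burst duration was compared between a 40 min baseline and a 40 min recording in the presence of compound (0.03-40 uM, 37 C), giving percent change per well. Cultures were rat cortical neurons at DIV 13 or 15; wells needed ≥10 active electrodes.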

A short description of experiment [6]: CCTE_Shafer_MEA_acute_per_burst_spike_number_mean: CCTE's Neural Acute Assay for Average Number of Spikes Per Burst, Shafer Lab (AID 2284015).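 Also: hits are decreases in mean spikes per burst versus baseline.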 In outline: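 Rat primary cortical neurons on 48-well MEAs (DIV 13 or 15) were treated with 0.03-40 uM compound at 37 C. Mean spikes per burst over 40 min were recorded before and after exposure and expressed as percent change from baseline, relative to DMSO.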

Experiment [7] is described as follows: CCTE_Shafer_MEA_acute_interburst_interval_mean: CCTE's Neural Acute Assay for Mean Interburst Interval, Shafer Lab (AID 2284016).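 Also: percent change of mean interburst interval versus each well's own pre-dose baseline; curves fitted for decrease in interburst interval relative to DMSO.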 In outline:
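Rat primary cortical neurons on 48-well MEAs at DIV 13 or 15 were exposed acutely to 0.03-40 uM. Spikes detected at 8x rms noise, 37 C. Mean interburst interval from 40 min recordings expressed as percent change from 40 min pre-treatment baseline.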

Experiment [8] can be described thus: CCTE_Shafer_MEA_acute_burst_percentage_mean: CCTE's Neural Acute Assay for Percentage of Spikes in a Burst, Shafer Lab (AID 2284017).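 As to AC50: curve fitted for loss of signal so potency reflects decreased burst percentage.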 In outline: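 Primary rat cortical neurons on 48-well MEA plates, treated on DIV 13 or 15 at 0.03-40 uM. Spikes detected at 8x rms noise at 37C; percent change from 40-min baseline to 40-min post-dose recording, fitted versus DMSO.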

A short description of experiment [9]: CCTE_Shafer_MEA_acute_burst_percentage_std: CCTE's Neural Acute Assay for Standard Deviation of Burst Percentage, Shafer Lab (AID 2284018).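 Also: fitted in the negative direction so actives lower burst percentage SD.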 In outline:
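Value is percent change from baseline in the across-electrode SD of spikes-in-bursts percentage, wells with >/= 10 active electrodes. Acute 40-min exposure to 0.03-40 uM on DIV 13 or 15 rat cortical cultures, recorded at 37 C after 40-min baseline.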

Experiment [10] in a line: CCTE_Shafer_MEA_acute_per_network_burst_spike_number_mean: CCTE's Neural Acute Assay for Average Number of Spikes in a Network Burst, Shafer Lab (AID 2284019).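 As to AC50: curve fitted for loss of signal so actives reduce spikes per network burst.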 In outline: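 Percent change from baseline in mean spikes per network burst, spikes detected at 8x rms noise. Each compound at 0.03-40 uM in at least three wells of rat cortical cultures, recorded 40 min before and 40 min during exposure.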

Experiment [11] is described as follows: CCTE_Shafer_MEA_acute_per_network_burst_spike_number_std: CCTE's Neural Acute Assay for Standard Deviation of Number of Spikes in a Network Burst, Shafer Lab (AID 2284020).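 Also: fitted for decrease in spike-number SD versus DMSO so actives lower it.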 In outline: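 Endpoint: percent change from 40 min baseline in standard deviation of spikes per network burst, after 40 min compound exposure (0.03-40 uM, 37 C). Cortical rat neurons on MEA at DIV 13 or 15; spikes detected at 8x rms noise, 300-5000 Hz band-pass.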

Experiment [12] can be described thus: CCTE_Shafer_MEA_acute_network_burst_percentage: CCTE's Neural Acute Assay for Percentage of Network Bursts, Shafer Lab (AID 2284022).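 Also: curves fitted for loss so actives lower network burst percentage.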 In outline:
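Rat primary cortical neuron networks on 48-well MEA plates, DIV 13 or 15, treated acutely with compound (0.03-40 uM, at least three wells). Percent of spikes within network bursts compared between 40-min recordings before and during exposure at 37 C, expressed as percent change.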

Experiment [13] in a line: CCTE_Shafer_MEA_acute_cross_correlation_area: CCTE's Neural Acute Assay for Area of Cross Correlation, Shafer Lab (AID 2284024).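 Also: curves fitted for loss of cross-correlation area so actives lower synchrony.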 The essentials:
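Rat primary cortical neurons on 48-well MEA, DIV 13 or 15; compounds 0.03-40 uM. Baseline and post-exposure 40 min recordings at 37 C; percent change in area under pooled inter-electrode cross-correlation near zero lag, relative to DMSO.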

A short description of experiment [14]: CCTE_Shafer_MEA_acute_cross_correlation_HWHM: CCTE's Neural Acute Assay for Cross Correlation at Half Width at Half Maximum, Shafer Lab (AID 2284026).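 Also: hits are a decrease in cross-correlogram half width relative to DMSO.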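 As to outcome: spontaneous network firing of rat primary cortical neurons on multiwell microelectrode arrays.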 In outline: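 Rat primary cortical neurons on 48-well MEA plates; 40-min baseline and 40-min post-exposure recordings at 37 C on DIV 13 or 15, compounds 0.03-40 uM. Spikes detected at 8x rms noise; percent change in cross-correlogram HWHM per well vs baseline.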

Experiment [15] can be described thus: CCTE_Shafer_MEA_acute_synchrony_index: CCTE's Neural Acute Assay for Synchrony, Shafer Lab (AID 2284027).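 Also: network synchrony index of spontaneous spiking in primary rat cortical neurons on MEAs; fitted for loss of signal so actives lower synchrony relative to DMSO.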 The essentials:
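Rat cortical cultures, DIV 13/15; spikes detected at 8x rms noise, 300-5000 Hz band-pass. Compound 0.03-40 uM, ≥3 wells; 40-min pre- and post-exposure recordings, 37 C. Readout: % change in synchrony index; loss-of-signal fit vs DMSO.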

Experiment [16] can be described thus: CCTE_Shafer_MEA_dev_firing_rate_mean: CCTE's Neural Network Formation Assay for Mean Firing Rate, Shafer Lab (AID 2284031). The essentials:
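Read-out: spike count/recording length, averaged over active electrodes, then AUC across days 5, 7, 9, 12. Rat cortical cultures on MEA; continuous 12-day exposure, media and treatment renewed DIV 5, 9; DMSO baseline.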

Experiment [17] in a line: CCTE_Shafer_MEA_dev_per_burst_spike_percent: CCTE's Neural Network Formation Assay for Percent of Spikes in a Burst, Shafer Lab (AID 2284032).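 Also: fitted as a decrease in burst spike percentage below DMSO baseline.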 In outline: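 Value is trapezoidal AUC over recordings on days 5, 7, 9 and 12 of the well-mean fraction of spikes falling in single-electrode bursts; rat cortical cultures exposed continuously from plating, treatment renewed DIV 5 and 9, fitted downward against DMSO.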

Experiment [18] can be described thus: CCTE_Harrill_HTTr_CellCount_MCF7: CCTE's Cell Proliferation Assessment for the High-Throughput Transcriptomics (HTTr) Platform, Harrill Lab (AID 2284012; active = hit-call score of the fitted dose curve at least 0.9, where 1 is the maximum;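 also: count of Hoechst-stained nuclei per well by high-content imaging in MCF-7 cells; cells exposed to compound for six hours; intended direction is loss of nuclei count meaning fewer cells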). In outline: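 Readout: Hoechst nuclear count by high-content imaging. MCF-7, 8-point dilution series, 6 h exposure. Bidirectional fit vs DMSO baseline.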

On to `Cc1cc(C(F)(C(F)(F)F)C(F)(F)F)ccc1NC(=O)c1cccc(I)c1C(=O)NC(C)(C)CS(C)(=O)=O`, for which the AC50 is 1.68 µM (active) in experiment [1]; 1.68 µM (active) in experiment [2]; 20.7 µM (active) in experiment [6]; 5.38 µM (active) in experiment [8]; 5.87 µM (active) in experiment [10]; 4.61 µM (active) in experiment [14]. Moreover, the AC50 is 5.74 µM (active) in experiment [15] and 5.5 µM (active) in [17]. The result in experiment [3], in experiment [4], in experiment [5], in [7], in experiment [9] and in experiment [11] was inactive. The compound was called inactive in experiment [12], in [13] and in [16].
In the case of `COCC(=O)N(c1c(C)cccc1C)[C@H](C)C(=O)OC`, the result in [3] and in experiment [4] was inactive.
In the case of `Cc1ccccc1OP(=O)(Oc1ccccc1C)Oc1ccccc1C`, the half-maximal activity concentration (AC50) in [1] is 25.4 µM (active); in experiment [5], 21.7 µM (active); in experiment [6], 27.8 µM (active); in experiment [7], 23.5 µM (active); in experiment [8] it was 26.3 µM (active); in [9], 24.2 µM (active). Further, the AC50 in [14] was 23.1 µM (active); in experiment [15], 28.1 µM (active); in [17] it was 15 µM (active). For the same compound, the result in experiment [2], in [10], in [11], in experiment [12], in [13] and in experiment [16] was inactive.
For the compound `O=NN1CCCCCC1`, the result in [3] and in experiment [4] was inactive.
In the case of `Clc1cccc(Cl)c1Cl`, the result in experiment [1], in [2], in [3], in experiment [18], in [5] and in [6] was inactive. Further, the compound was classed as inactive in experiment [7], in experiment [8], in experiment [9], in [10], in experiment [11] and in experiment [12]. In addition, the result in [13], in [14] and in experiment [15] was inactive.
As for `C1CN2CCN1CC2`, in experiment [3], the outcome was inactive.
On the same count and under the same terms, then `CN(N=O)C(N)=O`, with “inactive”.
For `O=S1OC[C@@H]2[C@H](CO1)[C@]1(Cl)C(Cl)=C(Cl)[C@@]2(Cl)C1(Cl)Cl` (stereo not given in full), the result in experiment [3] and in experiment [4] was inactive.
On to `COC(=O)c1cc(Oc2ccc(Cl)cc2Cl)ccc1[N+](=O)[O-]`, for which the result in [3] and in experiment [4] was inactive.
Take `CN(C)C(=S)S`: the compound was classed as inactive in experiment [1], in [2], in experiment [3], in experiment [5], in experiment [6] and in experiment [7]. Moreover, the compound was classed as inactive in experiment [8], in [9], in [10], in experiment [11], in experiment [12] and in experiment [13]. The compound was classed as inactive in experiment [14] and in experiment [15].
Consider `OCCCCO`, for which the compound was classed as inactive in [1], in experiment [2], in experiment [3], in [4], in experiment [5] and in [6]. In addition, the call in experiment [7], in experiment [8], in [9], in experiment [10], in experiment [11] and in [12] was inactive. For the same compound, the call in experiment [13], in experiment [14] and in experiment [15] was inactive.
With `C#C[C@]1(O)CC[C@H]2[C@@H]3CCC4=CC(=O)CC[C@]4(C)[C@H]3CC[C@@]21C`, in experiment [3], the outcome was inactive.
Still for that read-out and setting: then `C[As+](C)(C)CC(=O)[O-]`, with “inactive”; and `CCOP(=S)(OCC)Oc1ccc(Cl)cc1Cl`, with “inactive”; and `COc1nn(C(=O)NS(=O)(=O)c2ccccc2OC(F)(F)F)c(=O)n1C`, with “inactive”.
